The whole screen tested about 2,100 compounds, of which about 1,100 (52%) were called active. Inconclusive results (about 27%) are left out. Calls come from the whole dose curve; as a rule, active = well fitted inhibition curve with a large enough effect; inconclusive = small, poorly fitted or top-dose-only effect; inactive = no such curve, though single readings can be large or run the other way. So high a share suggests a set chosen from earlier hits. This is one part of the list.
Potency is the fitted concentration of half-maximal effect.

DNA dC->dU-editing enzyme APOBEC-3G (Homo sapiens), sequence (Q9HC16 whole entry, looked up): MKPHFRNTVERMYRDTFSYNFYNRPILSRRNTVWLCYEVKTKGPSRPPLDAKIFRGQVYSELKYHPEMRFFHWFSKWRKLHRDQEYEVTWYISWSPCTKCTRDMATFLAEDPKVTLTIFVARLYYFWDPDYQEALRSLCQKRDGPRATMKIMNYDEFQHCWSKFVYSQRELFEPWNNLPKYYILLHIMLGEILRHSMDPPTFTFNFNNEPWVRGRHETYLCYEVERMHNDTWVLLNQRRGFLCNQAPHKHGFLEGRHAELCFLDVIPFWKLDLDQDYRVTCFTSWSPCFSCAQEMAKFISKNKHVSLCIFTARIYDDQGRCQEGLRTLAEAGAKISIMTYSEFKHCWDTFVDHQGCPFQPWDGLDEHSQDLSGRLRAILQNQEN

The test deals with DNA dC->dU-editing enzyme APOBEC-3G (Homo sapiens) (UniProt Q9HC16). Briefly: qHTS for inhibitors of Vif-A3G interactions: Cherry picks counterscreen.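 For max response: max response given as percent of control signal.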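 Note: hits raise yellow fluorescence by blocking Vif-driven A3G-eYFP degradation; nearly all actives have a fitted effect of over 70% in size.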 The following applies: HeLa A3G-eYFP + Vif (tagged APOBEC3G with the HIV-1 protein that degrades it), eYFP fluorescence, 24 h. An outline of the steps:
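HeLa cells stably expressing A3G-eYFP and Vif were treated for 24 h at 37 deg C with compounds at several concentrations; yellow fluorescence (Ex 488 nm, Em 500-530 nm) read by Acumen Explorer, MG132 as positive control.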
A general note: qHTS replaces the single test concentration by a dilution series.
With `COc1cccc(/C=N/NC(=O)c2[nH]nc3c2CCc2ccccc2-3)c1`, the Potency was 5.59 µM (active). Regarding `COc1ccc(Nc2nc3cc(C)ccc3cc2C#N)c(OC)c1`, the Potency was 1.58 µM (active).

As to `CC(C)CCNC(=O)c1ccc2c(c1)NC(=O)C(CS(=O)(=O)Cc1cccc(Br)c1)N2` (stereo unspecified), the max response is 2.76% (inactive). Turning to `COc1ccc(S(=O)(=O)N2CCN(C(=O)c3ccc([N+](=O)[O-])o3)CC2)cc1`, the max response was -0.426% (inactive). With `CCCCN1C(=O)/C(=C2/Sc3ccccc3N2C)S/C1=N\c1ncn[nH]1`, the Potency was 20.6 µM (active). On the same count and under the same terms, the value for `ClCc1nc2ccccc2n1Cc1ccccc1` was 20.6 µM (active); that for `CN(C)c1ccc(/C=C/c2nccc3ccccc23)cc1` was 13 µM (active). With `CCOC(=O)c1cc2n(c1N)-c1ccccc1C2=O`, the max response is -28.5% (inactive). Regarding `CC(=O)n1cc(/C=N/NC(=O)c2sc(C)nc2C)c2ccccc21`, the Potency is 17.7 µM (active). Consider `Cc1noc(C)c1CSc1nc2ccccc2c(=O)n1-c1ccccc1`, for which the Potency was 4.98 µM (active). With `COc1cc(OC)c(C2Nc3cccc4cccc(c34)N2)c(OC)c1`, the max response is 3.06% (inactive). In the case of `CCn1c(SCC(=O)Nc2cccc(O)c2)nc2c1c(=O)n(C)c(=O)n2C`, the max response is -1.18% (inactive). With `COc1ccccc1CCC(=O)Nc1ccc2c(c1)c(=O)n(C)n2Cc1ccc(F)cc1`, the Potency was 17.7 µM (active). As for `C=CCSc1nc2sc3c(c2c(=O)n1CC)CCC3`, the max response is -26.5% (inactive).

Turning to `O=C1OCC2=C1C(c1ccc3c(c1)OCO3)c1cc3c(cc1O2)OCO3` (stereo unspecified), the Potency was 2.23 µM (active). The same measure, in the same setting: with `COc1cccc(C(=O)Nc2sc3c(c2C#N)CCN(C(C)=O)C3)c1` the figure was 3.96 µM (active). In the case of `Nc1nonc1-c1nc2ccccc2n1CC(=O)Nc1cccc(C(F)(F)F)c1`, the Potency is 18.4 µM (active). On the same count and under the same terms, with `CN(C)c1ccc(/C=C/c2ccnc3c(Cl)cccc23)cc1` the figure was 11.6 µM (active); with `COc1ccc(N=Cc2c(O)c3ccccc3n2C(C)=O)cc1`, 14.6 µM (active).

On to `COCCCNC(=S)N/N=C/c1cccc(OC)c1O`, for which the max response was 7.9% (inactive). Turning to `COC(=O)C1=C(C)NC2=C(C(=O)CC(c3cccs3)C2)C1c1ccsc1` (stereo unspecified), the Potency is 12.5 µM (active).

The values above are taken from PubChem BioAssay AID651813 (National Center for Advancing Translational Sciences (NCATS), 2012).
